Source: PubChem (National Center for Advancing Translational Sciences (NCATS))
This is a sample that favours compounds with a hit; in the whole collection about 3.6% have one here.
NPSR antagonist: qHTS Assay for Antagonists of the Neuropeptide S Receptor: cAMP Signal Transduction; Q6W5P4; AID 1461, 2008; CHO-NPSR cells, cAMP TR-FRET, antagonist mode; actives 1% (n = 220,000); Potency, µM (doses to about 38.3 µM), actives largely listed as inhibitors; note: nearly all actives have a fitted effect of over 50% in size
KAT2A inh: qHTS Assay for Inhibitors of GCN5L2; GCN5L2 HAT assay, ThioGlo1 CoA-SH fluorescence; Potency, µM (highest dose often 58.9 µM), usual class: inhibitors; actives 0.21% (n = 390,000); AID 504327, 2011
Target sequence (Q92830 whole entry, looked up): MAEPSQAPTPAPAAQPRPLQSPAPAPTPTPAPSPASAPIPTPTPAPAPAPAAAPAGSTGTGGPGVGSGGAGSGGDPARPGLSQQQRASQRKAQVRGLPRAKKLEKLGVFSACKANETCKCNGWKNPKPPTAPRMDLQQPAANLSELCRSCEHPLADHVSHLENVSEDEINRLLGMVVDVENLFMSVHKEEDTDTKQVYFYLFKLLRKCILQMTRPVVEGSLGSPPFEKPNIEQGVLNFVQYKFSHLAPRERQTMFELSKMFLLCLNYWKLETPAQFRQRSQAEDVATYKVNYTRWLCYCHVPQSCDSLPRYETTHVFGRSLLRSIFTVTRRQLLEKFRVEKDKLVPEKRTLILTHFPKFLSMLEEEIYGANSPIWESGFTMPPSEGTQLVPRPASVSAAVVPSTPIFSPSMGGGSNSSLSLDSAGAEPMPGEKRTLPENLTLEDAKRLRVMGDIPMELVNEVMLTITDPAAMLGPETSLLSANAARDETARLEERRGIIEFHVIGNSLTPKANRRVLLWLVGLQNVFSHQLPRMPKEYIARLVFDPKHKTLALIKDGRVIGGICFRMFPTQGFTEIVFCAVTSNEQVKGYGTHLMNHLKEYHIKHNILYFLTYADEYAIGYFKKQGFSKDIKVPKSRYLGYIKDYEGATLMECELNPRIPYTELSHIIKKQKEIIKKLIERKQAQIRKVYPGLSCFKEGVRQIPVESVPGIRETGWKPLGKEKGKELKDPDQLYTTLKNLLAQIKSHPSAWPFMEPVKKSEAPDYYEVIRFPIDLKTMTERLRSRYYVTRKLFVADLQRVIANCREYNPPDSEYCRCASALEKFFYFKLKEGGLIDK
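qHTS, 1536-well. 20nM enzyme, pH 7.5 HEPES/EDTA/Tween-20 buffer; 15 min compound preinc., RT. Start: 75uM H3(1-25), 70uM AcCoA, 50uM ThioGlo1. Read Ex340/Em540 at t=0 (autofluorescence flag) and t=20 min.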
KDM4E inh: qHTS Assay for Inhibitors of Human Jumonji Domain Containing 2E (JMJD2E). Lysine-specific demethylase 4E (Homo sapiens), B2RXH2. Potency, µM (titrated, usually from 57.1 µM), actives largely listed as inhibitors. actives 1.6% (n = 230,000). JMJD2E catalytic domain, FDH-coupled NADH fluorescence (FDH is formaldehyde dehydrogenase); note: nearly all actives have a fitted effect of over 50% in size
Sfp inh: qHTS Assay for Inhibitors of Bacillus subtilis Sfp phosphopantetheinyl transferase (PPTase) | 4'-phosphopantetheinyl transferase ffp (Bacillus subtilis), Q9F4F7 | Biochemical Sfp PPTase activity, qHTS | Potency, µM, usual class: inhibitors | actives 3.5% (n = 310,000) | AID 1490, 2009;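 note: the enzyme is Sfp with the accession as filed and its product quenches rhodamine fluorescence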
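After 15 min at room temperature with compound, 15 nM Sfp received 5 uM rhodamine-CoA plus 12.5 uM BHQ-2-ybbR (50 mM Hepes pH 7.6, 10 mM MgCl2). Rate came from the fluorescence difference over 30 min, ex 525/em 598 nm.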
IMPase Li cell: qHTS Assay for Identifying the Cell-Membrane Permeable IMPase Inhibitors: Potentiation with Lithium. CHO-M1 cells, IP1 TR-FRET (IP-One), carbachol + lithium. Potency, µM (series often up to 59.4 µM), hits mostly inhibitors. actives 0.35% (n = 210,000);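 note: IP1 builds up when IMPase is blocked and the TR-FRET signal falls; nearly all actives have a fitted effect of over 50% in size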
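Lithium-sensitised IP1 accumulation assay; M1-expressing CHO cells treated 30 min at 37C with compound. Competitive antibody detection by time-resolved FRET followed a 10 min room-temperature lysis step.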
Epigenetic reg: Quantitative High-Throughput Screen for Regulators of Epigenetic Control; murine LDR cells, GFP reporter derepression, 30 h; Potency, µM (highest dose often 53.9 µM), actives largely listed as activators; actives 0.2% (n = 280,000); note: nearly all actives have a fitted effect of over 60% in size
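In this reporter-derepression format, murine cells bearing a silenced integrated CMV-GFP locus incubate with test compound (30 h, 37 C), then are washed and imaged; fluorescent objects of 20–120 um count as induced cells.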
Hits are given with their value; n = inactive; u = inconclusive; x = not tested or not shown; ! = not confirmed by another sample; [ ] = another dose, or the depositor's remark. Unless noted, calls come from the whole dose curve; as a rule, active = well fitted curve in the direction sought with a large enough effect; inconclusive = small, poorly fitted or top-dose-only effect, or another doubt; inactive = no such curve, though single readings can be large; an effect the other way counts as inactive or inconclusive.

SMILES	NPSR antagonist	KAT2A inh	KDM4E inh	Sfp inh	IMPase Li cell	Epigenetic reg
Cc1sc2nc(CN3CCOCC3)nc(Oc3ccc(NC(=O)c4ccco4)cc3)c2c1C	n	n	n	89.1µM!	x	n
Cc1[nH]c(=S)c(C#N)c(C)c1C(=O)Nc1ccccc1	n	n	u	45µM	n	n
NC1=CC(=O)c2cccc3cccc1c23	n	n	u	3.5µM	13µM	n
O=c1[nH]c2cc3c(cc2cc1CN(CCc1ccccc1)Cc1nnnn1CC1CCCO1)OCO3 (stereo unspecified)	n	n	u	56µM	n	n
CC(=O)c1ccc(NC(=S)N2CCCCCC2)cc1	n	n	n	n	n	n
COC(=O)c1ccc(C(=O)OC)c(NC(=O)/C=C/C(=O)O)c1	n	n	u	40µM	x	n
COc1cc2c(cc1OC)C(c1ccc(-c3ccc(Cl)cc3Cl)o1)=NCC2	7.9µM	n	n	28µM	n	n
CC[n+]1c(/C=C2\C=C(C)CC(C)(C)C2)sc2ccccc21	u	n	u	11µM	n	n
CCn1c(-c2ccco2)n[nH]c1=S	n	n	u	n	n	n
COC(=O)c1sccc1NC(=O)c1cc(-c2ccc(C)cc2)nc2ccccc12	u	n	n	n	n	n
Cc1ccc(-c2n[nH]c(=S)n2/N=C/c2c(C)[nH]n(-c3ccccc3)c2=O)cc1	n	n	u	50µM	n	n
Cc1ccc(/C=C/C(=O)N2CCCC(C(N)=O)C2)o1 (stereo unspecified)	n	n	n	18µM	x	n
O=C(Nc1nc2ccc(SC(F)F)cc2s1)c1ccc(NS(=O)(=O)c2ccc(F)c(F)c2)cc1	12.6µM	n	u	n	n	n
COc1ccc(NC(=O)/C=C/c2ccco2)cn1	n	n	n	n	n	n
COc1ccccc1CNC(=O)c1c(O)nc2c(C)cccn2c1=O	x	n	x	x	x	n
CCC(C)N(C)C1CCN(C(=S)Nc2cccc(SC)c2)CC1 (stereo unspecified)	n	n	n	56µM	n	n
CCCOc1cccc(-c2cc(C(=O)NN)c3ccccc3n2)c1	n	n	11µM	n	n	n
COc1ccc(OC)c(-n2c(-c3cccc(C)c3)n[nH]c2=S)c1	n	n	n	79µM	n	n
O=C(COc1ccccc1[N+](=O)[O-])N/N=C/c1ccc(O)c([N+](=O)[O-])c1	n	n	n	n	n	n
CCCN(CCC)C(=O)SCC	x	x	x	x	n	x
O=C1C=CC(=O)N1c1cccc(-c2ccccc2)c1	n	n	n	1.78µM	x	n
O=C(NC(=S)Nc1ccccc1)c1csnn1	n	n	n	50.1µM	n	n
O=C(CC(Nc1ccc(F)cc1)c1ccccc1)c1ccccc1 (stereo unspecified)	u	n	n	n	x	n
C=C(CCC12O[C@H](C(=O)O)[C@@](O)(C(=O)O)[C@](C(=O)O)(O1)[C@H](OC(=O)/C=C/[C@@H](C)C[C@@H](C)CC)[C@H]2O)[C@@H](OC(C)=O)[C@H](C)Cc1ccccc1	x	5µM	x	u	n	n
N#Cc1cc2c(nc1SCC(=O)Nc1nccs1)CCCCC2	u	n	u	n	u	n
SMILES	NPSR antagonist	KAT2A inh	KDM4E inh	Sfp inh	IMPase Li cell	Epigenetic reg
c1coc(-c2ccc3ncnc(NCc4cccs4)c3c2)c1	x	n	x	x	x	x
O=C(Cn1cc(S(=O)(=O)Cc2ccc([N+](=O)[O-])cc2)c2ccccc21)N1CCOCC1	x	n	x	40µM	x	x
CCCCCCCCCCC/C=C\C/C=C\CCCC(=O)O	x	n	n	n	n	n
Cc1cccc(NC(=S)NC2CCCC2)n1	n	n	n	10µM	n	n
COc1ccc(C2=Nn3c(nnc3-c3ccc(OC)cc3OC)SC2)c(OC)c1	x	x	x	n	x	x
COc1cccc(CS(=O)(=O)c2nnnn2CC(C)C)c1	x	x	n	n	n	n
